Each structure is given as a SMILES string. This is part of a sample that, as a whole, favours compounds with a hit. Of some 83,000 tested, about 20% had one in any assay.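 Single-dose data. Exposure time 48 hours. Values below 10 considered active.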 Unmarked numbers belong to inactive results. The source made the active and inactive calls.

The results in this text go back to PubChem BioAssay (NCI).

The subject of the assay is HL-60(TB) leukemia. Briefly: NCI-60 one-dose screen, 48 h (100 = growth as untreated, 0 = no growth, -100 = all killed). To be noted: 10 µM unless noted.
With `O=C(Nc1ccc(NCCN2CCOCC2)nc1)c1ccc([N+](=O)[O-])cc1`, the growth is 127%.

For `Cc1c(C(=O)OCCCCOC(=O)c2c(C)n(C)c3scc[n+]23)[n+]2ccsc2n1C`, the growth is 87.1%.

On to `Nc1nc(C(=O)N/N=C/c2ccc(F)cc2)nn1-c1ccc(S(N)(=O)=O)cc1`, for which the growth was 99.5%.

For `CCCCC1=C(Br)C(=O)c2nc(C)ccc2C1=O`, the growth was 77%.

Consider `COc1ccc2c(c1)C(=O)/C(=C/c1ccc([N+](=O)[O-])s1)O2`, for which the growth was -10.7% (active).

As for `Nc1n[nH]c2cccc(C#Cc3cccc(NC(=O)c4cc(N5CCOCC5)cc(C(F)(F)F)c4)c3)c12`, the growth is 10.6%.

For the molecule `O=C(NCc1ccco1)Nc1cccc2c(NC(=O)NCc3ccco3)cccc12`, the growth is 66.5% [100 µM].

Turning to `Cn1c2ccccc2c2c3c(c4c5ccccc5n(C)c4c21)C(=O)OC3`, the growth is 98.5%.

Take `C=C1C(=O)O[C@H]2[C@H]1CC/C(COC(=O)/C=C\C(=O)NCc1ccc(Cn3c(=O)sn(CCCC)c3=O)cc1)=C\CC[C@@]1(C)O[C@@H]21`: the growth was -45.6% (active).

Turning to `CCC(C)C1NC(=O)C(CCCCN)NC(=O)C(CCCCN)NC(=O)C(CC(C)C)NC(=O)C(CCCCN)NC(=O)C(C(C)CC)NC(=O)C(C(C)C)NC(=O)C(C(C)CC)NC(=O)C(CCCCN)NC(=O)C(CCCCN)NC(=O)C(C)NC(=O)C(CCCCN)NC(=O)C(CC(C)C)NC1=O` (centres undefined), the growth was -35.2% (active).

With `Cc1cccc(-c2nc(Nc3ccc4ncsc4c3)c3ccccc3n2)n1`, the growth was 62.5%.

As for `N#CCc1ncc(-c2ccc(C(F)(F)F)cc2)c(NC2CCCCCC2)n1`, the growth is -28.4% [100 µM] (active).

As for `C#Cc1cccc(Nc2ncnc3ccc(NC(=O)c4ccccc4)cc23)c1`, the growth is 71.9%.

`COc1ccc(-c2nc(-c3cn(C)c4ncccc34)cs2)cc1`: the growth was 13% [100 µM].

Turning to `O=C1C=CC(=O)N1c1cc(Cl)c(Cl)cc1Cl`, the growth is 80.4%.

As to `CCn1c(-c2cc3c([nH]c4ccccc43)c(-c3cccc(O)c3)n2)n[nH]c1=S`, the growth was 4.16% (active).

For `COc1ccc(CCN2CCC(Nc3nc4ccccc4n3Cc3ccc(F)cc3)CC2)cc1`, the growth was -53.5% (active).

For `Fc1ccc(/C=C/[C@@H]2C[C@@H](F)CCO2)cc1`, the growth was 56.1%.

Consider `CC(C)(C)CC(C)(C)NCc1cc(C(C)(C)C)cc(CNC(C)(C)CC(C)(C)C)c1O`, for which the growth is -33.8% (active).

Consider `Cc1ccc(S(=O)(=O)NC(CCC(=O)Nc2ccccc2)C(=O)Nc2ccccc2)cc1` (centres undefined), for which the growth was -2.4% (active).

In the case of `Cc1oc(-c2ccc(Cl)cc2)nc1C1=NN(C(=O)c2ccncc2)C(c2ccccc2)C1` (centres undefined), the growth is 97.7%.

Consider `Cc1nn(-c2ccc(-c3ccc(OC(F)(F)F)cc3)cc2)c2nc(Cc3ccccc3)nc(N)c12`, for which the growth is 88.3%.

As for `CC(C)=CCc1cc2c(cc1O)C1=C(C(=O)C3=C(C1=O)S(=O)(=O)CCN3)C(C=C(C)C)O2` (centres undefined), the growth was -36% (active).

`C[C@@H]1C(=O)N(C[C@H](Cc2ccccc2)NC(=O)OCc2ccccc2)[C@]1(Cc1ccccc1)C(=O)OC(C)(C)C`: the growth is 81.5%.

For the molecule `CCC12CCC[N+]3([O-])CCC4(C(=Nc5ccccc54)C(O)(C(=O)OC)C1)C23` (centres undefined), the growth was 124%.

Take `Oc1ccccc1-c1nnc(COc2ccc(Cl)cc2Cl)o1`: the growth was 3.89% (active).

As to `O=C1C=CC(=O)N1Cc1ccco1`, the growth is 108%.

As to `COc1cc(Nc2ncc3c(n2)-c2ccc(Cl)cc2C(c2c(F)cccc2OC)=NC3)ccc1C(=O)O`, the growth is 45.4%.

Regarding `O=C(O)c1cccc(S(=O)(=O)c2ccccc2)c1`, the growth is 92%.

For the molecule `C=C(C)[C@@H]1CC[C@]2(C(=O)N3CCN(C)CC3)CC[C@]3(C)[C@H](CC[C@@H]4[C@@]5(C)CC[C@H](O)C(C)(C)[C@@H]5CC[C@]43C)[C@@H]12`, the growth is -52.6% (active).

On to `Cc1ccccc1NC(=O)Cc1csc2[n+]1C(=O)/C(=C/c1ccc([N+](=O)[O-])cc1)S2`, for which the growth was 103%.

For `O=C(Nc1cc([N+](=O)[O-])c2[nH]c(=O)c3ccccc3c2c1)C(F)(F)F`, the growth was 94.4%.

Regarding `COc1ccc(-c2nn(-c3cccc(Cl)c3)cc2-c2nc(N)[nH]c(=O)c2C#N)cc1`, the growth was 78.7%.

On to `C1=C\CCCCN2CC[C@H]3[C@H](CCCC/C=C\CCCN4C[C@@H](CCCCC/1)C[C@@H]3C4)C2`, for which the growth is -35.5% (active).
